In PubChem BioAssay AID652192 (Johns Hopkins Ion Channel Center, 2013):
Potency and affinity values are given separately. Unmarked numbers belong to inactive results. Active and inactive are the calls of the source.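 Rule for the calls: active = peak inhibition of the KCNQ2 potassium channel over 30% at some tested dose, with a fitted dose response curve; inactive = no inhibition at any dose, or no curve fitted.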

Target: Potassium voltage-gated channel subfamily KQT member 2 (Rattus norvegicus) (UniProt O88943)
Assay: KCNQ2 channel inhibition, SAR follow-up, selectivity assay for TASK1 inhibitor project, cell-based, FluxOR thallium flux, concentration-response (AID 652192)
Conditions: KCNQ2 cell line, FluxOR thallium flux fluorescence; series mostly up to 30 µM; flux ratio, lower = inhibition: at the top concentration

Chain of Potassium voltage-gated channel subfamily KQT member 2 (Rattus norvegicus) (O88943 whole entry, looked up): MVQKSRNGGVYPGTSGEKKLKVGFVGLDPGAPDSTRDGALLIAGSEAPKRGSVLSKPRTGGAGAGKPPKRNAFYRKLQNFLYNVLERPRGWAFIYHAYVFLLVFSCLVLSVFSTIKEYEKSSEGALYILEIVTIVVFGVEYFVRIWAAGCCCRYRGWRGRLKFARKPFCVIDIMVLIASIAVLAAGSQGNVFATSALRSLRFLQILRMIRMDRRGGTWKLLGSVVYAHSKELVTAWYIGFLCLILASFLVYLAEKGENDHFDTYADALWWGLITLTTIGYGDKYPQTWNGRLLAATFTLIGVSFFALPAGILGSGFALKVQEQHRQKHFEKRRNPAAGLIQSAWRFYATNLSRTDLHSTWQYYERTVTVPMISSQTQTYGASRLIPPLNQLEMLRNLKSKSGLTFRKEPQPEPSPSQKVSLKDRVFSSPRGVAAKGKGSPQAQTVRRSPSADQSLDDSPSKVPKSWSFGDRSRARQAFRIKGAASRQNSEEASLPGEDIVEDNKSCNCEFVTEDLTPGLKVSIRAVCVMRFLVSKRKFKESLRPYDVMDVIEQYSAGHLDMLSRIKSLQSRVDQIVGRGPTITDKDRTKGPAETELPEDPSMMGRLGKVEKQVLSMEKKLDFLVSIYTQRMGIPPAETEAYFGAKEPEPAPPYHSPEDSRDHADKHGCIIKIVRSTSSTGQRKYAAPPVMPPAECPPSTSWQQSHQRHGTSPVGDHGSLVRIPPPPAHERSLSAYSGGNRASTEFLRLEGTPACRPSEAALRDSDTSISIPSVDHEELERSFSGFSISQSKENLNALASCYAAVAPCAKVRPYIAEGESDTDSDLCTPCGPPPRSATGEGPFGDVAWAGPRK

SMILES | flux ratio, lower = inhibition | outcome
O=C(Nc1cccc(NC(=O)C2CCCCC2)c1)c1ccccc1 | 0.215 | 
CCOc1ccccc1NC(=O)c1cccc(C(=O)NC2CCCC2)c1 | 0.179 | 
COc1ccccc1C(=O)Nc1cccc(NC(=O)c2ccccc2C)c1 | 0.166 | 
O=C(Nc1cccc(NC(=O)c2cccc(Cl)c2)c1)c1ccccc1 | 0.143 | 
COc1ccccc1C(=O)Nc1cccc(NC(=O)c2ccccc2OC(F)(F)F)c1 | 0.183 | 
CCOc1ccccc1NC(=O)c1cccc(NC(=O)C2CCCO2)c1 (configuration not stated) | 0.195 | 
O=C(Nc1cccc(NC(=O)c2cccs2)c1)c1ccccc1 | 0.191 | 
O=C(Nc1cccc(NC(=O)c2ccccc2Cl)c1)c1ccccc1 | 0.169 | 
O=C(Nc1cccc(NC(=O)c2cccnc2)c1)c1ccccc1 | 0.219 | 
Cc1cccc(C(=O)Nc2cccc(NC(=O)c3cccc(F)c3)c2)c1 | 0.405 | 
O=C(Nc1cccc(NC(=O)c2ccco2)c1)c1ccccc1 | 0.214 | 
O=C(Nc1cccc(NC(=O)c2ccccc2C(F)(F)F)c1)c1ccccc1 | 0.219 | 
COc1ccccc1C(=O)Nc1cccc(NC(=O)c2ccccc2)c1 | 0.162 | 
O=C(Nc1cccc(NC(=O)c2ccc(C(F)(F)F)cc2)c1)c1ccccc1 |  | inactive
Cc1cccc(C(=O)Nc2cccc(NC(=O)c3cccs3)c2)c1 | 0.169 | 
O=C(Nc1cccc(NC(=O)c2ccccc2)c1)c1ccccc1 | 0.155 | 

SMILES | flux ratio, lower = inhibition | outcome
CCOc1ccc(NC(=O)c2cccc(NC(=O)C3CCCC3)c2)cc1 | 0.18 | 
CCOc1ccccc1NC(=O)c1cccc(NC(=O)C2CCCC2)c1 | 0.186 | 
COc1ccccc1C(=O)Nc1cccc(NC(=O)c2cccc3ccccc23)c1 | 0.22 | 
CCOc1ccccc1C(=O)Nc1cccc(NC(=O)c2ccccc2C(F)(F)F)c1 | 0.177 | 
O=C(Nc1cccc(NC(=O)c2ccc(F)cc2)c1)c1ccccc1 | 0.186 | 
O=C(Nc1ccccc1Cl)c1cccc(NC(=O)C2CCCC2)c1 | 0.161 | 
COc1ccccc1C(=O)Nc1cccc(NC(=O)c2cccc(C)c2)c1 | 0.189 | 
Cc1cccc(C(=O)Nc2cccc(NC(=O)c3cccc(C)c3)c2)c1 | 0.203 | 
CCOc1ccccc1NC(=O)c1cccc(NC(=O)c2ccc(Cl)cc2)c1 | 0.181 | 
COc1ccc(C(=O)Nc2cccc(NC(=O)c3ccccc3)c2)cc1 | 0.151 | 
Cc1cccc(C(=O)Nc2cccc(NC(=O)c3ccccc3C(F)(F)F)c2)c1 | 0.155 | 
COc1cccc(C(=O)Nc2cccc(NC(=O)c3cccc(C)c3)c2)c1 | 0.169 | 
CCOc1ccccc1NC(=O)c1cccc(NC(=O)c2ccccc2Cl)c1 | 0.151 | 
COc1ccccc1C(=O)Nc1cccc(NC(=O)c2ccccc2OC)c1 | 0.346 | 
O=C(Nc1cccc(NC(=O)c2ccoc2)c1)c1ccccc1 | 0.171 | 
Cc1cccc(C(=O)Nc2ccccc2NC(=O)c2ccccc2)c1 | 0.144 | 
